# Assay results published in article PMC5540273 (PLoS ONE, 2017).
# System: DDR1
# 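Further: kd values determined as follow-up on hits from a single-replicate KINOMEscan panel screen.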
row,SMILES,Kd [nM]
1,COc1ccc(-c2oc3ncnc(N)c3c2-c2ccc(OC)cc2)cc1 [SB-589132],650
2,COc1ccc(NC(=O)Nc2ccc(C)c(-c3ccc(C(=O)Nc4ccncc4)cc3)c2)cc1 [GSK1398475],860
3,Fc1ccc(Nc2nccc(-c3c(-c4ccc(Cl)cc4)nn4ncccc34)n2)cc1F [GW829058],750
4,FC(F)(F)c1ccc(-c2nn3ncccc3c2-c2ccnc(Nc3cccc(C(F)(F)F)c3)n2)cc1 [GW828205],> 10000
5,Cn1ccc2ncnc(Oc3ccc(NC(=O)Nc4cccnc4)c(Cl)c3)c21,57
6,O=C(Nc1ccccc1)Nc1ccc(Oc2ccc3nccn3n2)cc1,9.3
7,Cn1cc(-c2ccc3c(c2)CCN3C(=O)Cc2cccc(C(F)(F)F)c2)c2c(N)ncnc21 [GSK2606414],280
8,Cc1ccc(NC(=O)c2cccc(C#N)c2)cc1-c1ccc(C(=O)Nc2ccncc2)cc1 [GSK1398463],22
